The values that follow come from PubChem BioAssay (EPA / NIEHS).

Each structure is given as a SMILES string. “And” between values parts separate entries of the source, which are not always exact repeats. Identical values can stand only once. Inconclusive results are not listed. A structure can be active in one record and inactive in another. The source made the active and inactive calls. How the source made its calls, unless noted: active means hit-call score of the fitted dose curve at least 0.9, where 1 is the maximum; inactive means score below 0.9.

In test [1] the target is human RAR-related Orphan Receptor beta (RORb), RORB (gene 6096) (UniProt Q92753). Nature of the test: ATG_RORb_TRANS: Attagene TRANS-FACTORIAL HepG2 Assay for human RAR-related Orphan Receptor beta (RORb) (AID 2283010; active means hit-call score of the fitted dose curve at least 0.9, where 1 is the maximum). In a few lines: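 HepG2 cells were transiently transfected with multiplexed GAL4-UAS reporter units expressing chimeric nuclear receptor–GAL4 proteins, then dosed for 24 h. Reporter mRNA was quantified by RT-PCR with fluorescent labelling and capillary electrophoresis; gain of signal was fitted relative to DMSO.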
Sequence of human RAR-related Orphan Receptor beta (RORb), RORB (gene 6096) (Q92753 whole entry, looked up, the tested form may be a part): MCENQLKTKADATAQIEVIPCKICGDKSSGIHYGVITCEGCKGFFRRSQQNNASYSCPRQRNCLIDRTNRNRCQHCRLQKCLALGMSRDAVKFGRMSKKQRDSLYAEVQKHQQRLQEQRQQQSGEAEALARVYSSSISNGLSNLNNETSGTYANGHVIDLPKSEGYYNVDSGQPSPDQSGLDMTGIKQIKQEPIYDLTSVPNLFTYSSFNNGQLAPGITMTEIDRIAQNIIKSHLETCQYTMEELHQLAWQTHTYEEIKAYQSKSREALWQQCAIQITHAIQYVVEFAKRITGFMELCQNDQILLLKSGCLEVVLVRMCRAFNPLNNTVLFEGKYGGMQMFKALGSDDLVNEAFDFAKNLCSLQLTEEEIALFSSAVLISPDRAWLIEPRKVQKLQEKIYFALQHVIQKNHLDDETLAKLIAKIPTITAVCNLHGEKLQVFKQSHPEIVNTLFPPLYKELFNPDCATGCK

The target in test [2] is Retinoic acid receptor RXR-alpha (Homo sapiens) (UniProt P19793). Description: ATG_RXRa_TRANS: Attagene TRANS-FACTORIAL HepG2 Assay for human Retinoid X Receptor alpha (RXRa) (AID 2283012; active means hit-call score of the fitted dose curve at least 0.9, where 1 is the maximum). Put shortly: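 HepG2 cells transiently transfected with multiplexed GAL4-UAS reporter units and chimeric NR-GAL4 fusions, dosed 24 h. Reporter mRNA measured by RT-PCR, FAM labelling, HpaI digestion and capillary electrophoresis; gain-of-signal fitted relative to DMSO baseline.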
Sequence of Retinoic acid receptor RXR-alpha (Homo sapiens) (P19793 whole entry, looked up, the tested form may be a part): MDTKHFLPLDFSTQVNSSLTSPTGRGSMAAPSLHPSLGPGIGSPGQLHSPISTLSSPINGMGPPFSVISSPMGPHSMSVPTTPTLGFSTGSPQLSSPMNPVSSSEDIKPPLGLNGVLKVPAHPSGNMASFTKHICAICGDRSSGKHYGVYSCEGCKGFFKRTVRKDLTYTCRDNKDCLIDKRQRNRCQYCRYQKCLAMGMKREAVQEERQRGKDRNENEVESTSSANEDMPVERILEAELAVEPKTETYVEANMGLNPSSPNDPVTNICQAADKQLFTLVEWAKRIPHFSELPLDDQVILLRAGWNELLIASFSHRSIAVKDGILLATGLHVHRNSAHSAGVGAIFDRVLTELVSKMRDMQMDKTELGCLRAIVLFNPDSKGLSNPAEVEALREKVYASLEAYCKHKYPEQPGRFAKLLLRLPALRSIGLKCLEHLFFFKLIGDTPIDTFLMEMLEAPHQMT

Test [3] deals with human Retinoid X Receptor beta (RXRb), RXRB (gene 6257) (UniProt P28702). Description: ATG_RXRb_TRANS: Attagene TRANS-FACTORIAL HepG2 Assay for human Retinoid X Receptor beta (RXRb) (AID 2283013; active means hit-call score of the fitted dose curve at least 0.9, where 1 is the maximum). Put shortly:
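HepG2 cells transiently transfected with multiplexed reporter units driven by GAL4-UAS and exogenous chimeric NR-Gal4 proteins; treated 24 h. Reporter mRNA measured by RT-PCR, 6-FAM labelling and capillary electrophoresis; gain-of-signal fitted versus DMSO baseline.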

Test [4] deals with human Thyroid Receptor alpha (THRa1), THRA (gene 7067) (UniProt P10827). Nature of the test: ATG_THRa1_TRANS: Attagene TRANS-FACTORIAL HepG2 Assay for human Thyroid Receptor alpha (THRa1) (AID 2283014; active means hit-call score of the fitted dose curve at least 0.9, where 1 is the maximum). Put shortly: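 HepG2 cells transiently transfected with multiplexed GAL4-UAS reporter units for exogenous chimeric THRa1-Gal4; reporter mRNA measured 24 h after dosing by RT-PCR, 6-FAM labelling, HpaI digestion and capillary electrophoresis. Gain-of-signal fitted versus DMSO baseline.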
Sequence of human Thyroid Receptor alpha (THRa1), THRA (gene 7067) (P10827 whole entry, looked up, the tested form may be a part): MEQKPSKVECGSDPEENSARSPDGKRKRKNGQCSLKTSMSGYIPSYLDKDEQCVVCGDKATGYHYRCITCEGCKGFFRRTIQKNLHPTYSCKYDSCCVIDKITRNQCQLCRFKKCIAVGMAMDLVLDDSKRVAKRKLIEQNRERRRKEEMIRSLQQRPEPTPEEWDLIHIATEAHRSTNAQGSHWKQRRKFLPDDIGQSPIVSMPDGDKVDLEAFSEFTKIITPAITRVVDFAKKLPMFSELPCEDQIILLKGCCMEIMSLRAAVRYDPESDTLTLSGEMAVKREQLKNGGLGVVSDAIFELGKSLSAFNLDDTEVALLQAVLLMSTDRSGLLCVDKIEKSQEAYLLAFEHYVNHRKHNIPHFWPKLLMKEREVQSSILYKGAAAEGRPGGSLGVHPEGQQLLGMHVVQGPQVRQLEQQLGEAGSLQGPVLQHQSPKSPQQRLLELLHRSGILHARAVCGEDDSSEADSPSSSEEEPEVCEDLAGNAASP

Read-out in test [5]: E-selectin (Homo sapiens) (UniProt P16581)
Description: BSK_3C_Eselectin: BioMAP Diversity Plus: 3C Assay for Eselectin Biomarker Activity (AID 2283015).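 On outcome: cell surface E-selectin protein quantified by ELISA 24 h after dosing.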 The conditions noted are these: primary human endothelial cells (HUVEC); actives raise or lower the signal. In a few lines:
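Primary human umbilical vein endothelial cells (3C system) were dosed with chemical and cell-surface E-selectin measured by ELISA 24 h later. Bidirectional curve fitting used DMSO as negative control and baseline.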

Read-out in test [6]: Interleukin-1 alpha (IL1a), IL1A (gene 3552)
Nature of the test: BSK_BE3C_IL1a: BioMAP Diversity Plus: BE3C Assay for Interleukin-1 alpha (IL1a) Biomarker Activity (AID 2283016). The following applies: primary human bronchial epithelial cells; actives raise or lower the signal. Put shortly:
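Human primary bronchial epithelial cells (BE3C system) were dosed with compound and IL-1a measured by ELISA 24 h later. Activity was fitted bidirectionally against DMSO baseline; cytotoxicity was tracked in parallel cultures by SRB total-protein staining.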

Read-out in test [7]: Monocyte Chemoattractant Protein-1 (MCP1), CCL2 (gene 6347)
Nature of the test: BSK_3C_MCP1: BioMAP Diversity Plus: 3C Assay for Monocyte Chemoattractant Protein-1 (MCP1) Biomarker Activity (AID 2283017). The conditions noted are these: primary human endothelial cells (HUVEC); actives raise or lower the signal. In a few lines:
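Primary human umbilical vein endothelial cells (3C system) were exposed to test chemical for 24 h, after which MCP-1 was quantified by ELISA. Activity was fitted bidirectionally against DMSO as negative control and baseline.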

Read-out in test [8]: Monocyte Chemoattractant Protein-1 (MCP1), CCL2 (gene 6347)
Description: BSK_4H_MCP1: BioMAP Diversity Plus: 4H Assay for Monocyte Chemoattractant Protein-1 (MCP1) Biomarker Activity (AID 2283018). The following applies: primary human endothelial cells (HUVEC); actives raise or lower the signal. Put shortly:
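Human umbilical vein endothelial cells (4H system) dosed with chemical; MCP-1 measured by ELISA 24 h after dosing. Bidirectional curve fitting against DMSO negative control as baseline; parallel SRB total-protein staining tracks overt cytotoxicity.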

Read-out in test [9]: Human Leukocyte Antigen - DR isotype (HLADR), HLA-DRA (gene 3122)
Description: BSK_3C_HLADR: BioMAP Diversity Plus: 3C Assay for Human Leukocyte Antigen - DR isotype (HLADR) Biomarker Activity (AID 2283019).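 Further: ELISA of cell-surface HLA-DR on HUVEC 24 h after dosing.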 The following applies: primary human endothelial cells (HUVEC); actives raise or lower the signal. In a few lines:
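Primary human umbilical vein endothelial cells (3C system) were dosed with compound and cell-surface HLA-DR was quantified by ELISA at 24 h. Activity was fitted bidirectionally against DMSO as negative control and baseline.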

Read-out in test [10]: Interleukin-8 (IL8), CXCL8 (gene 3576)
Description: BSK_3C_IL8: BioMAP Diversity Plus: 3C Assay for Interleukin-8 (IL8) Biomarker Activity (AID 2283020). The conditions noted are these: primary human endothelial cells (HUVEC); actives raise or lower the signal. In a few lines: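 Primary human umbilical vein endothelial cells (3C system) were exposed to test chemical for 24 h, then IL-8 was quantified by ELISA. Responses were fitted bidirectionally against DMSO vehicle as baseline.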

For test [11], the target named is human Vitamin D Receptor (VDR), VDR (gene 7421) (UniProt P11473). Description: ATG_VDR_TRANS: Attagene TRANS-FACTORIAL HepG2 Assay for human Vitamin D Receptor (VDR) (AID 2283022; active means hit-call score of the fitted dose curve at least 0.9, where 1 is the maximum). Put shortly:
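HepG2 cells were transiently transfected with multiple GAL4-UAS reporter units, so signal reflects exogenous chimeric receptor-Gal4 activity. After 24 h compound exposure, reporter mRNA was measured by RT-PCR, fluorescent labelling and capillary electrophoresis, fitted for gain of signal versus DMSO.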

Test [12] can be described thus: BSK_3C_SRB: Viability Assessment in the BioMAP Diversity Plus: 3C Assay (AID 2283023).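 Further: fitted both ways against DMSO so a hit may be signal rise or drop.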 The conditions noted are these: primary human endothelial cells (HUVEC). Put shortly: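 Primary human umbilical vein endothelial cells in the 3C system were read 24 h after compound dosing. Total protein was stained with 0.1% sulforhodamine B after 10% TCA fixation and read at 560 nm, with bidirectional fitting against DMSO as baseline.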

Read-out in test [13]: Matrix Metallopeptidase 1 (MMP1), MMP1 (gene 4312)
Description: BSK_BE3C_MMP1: BioMAP Diversity Plus: BE3C Assay for Matrix Metallopeptidase 1 (MMP1) Biomarker Activity (AID 2283024). The conditions noted are these: primary human bronchial epithelial cells; actives raise or lower the signal. Put shortly:
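Primary human bronchial epithelial cells were dosed with test chemicals, and MMP1 levels were measured by ELISA 24 h later. Data were fitted bidirectionally against DMSO as the negative control and activity baseline.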

Read-out in test [14]: Pselectin, SELP (gene 6403)
Description: BSK_4H_Pselectin: BioMAP Diversity Plus: 4H Assay for Pselectin Biomarker Activity (AID 2283026). The following applies: primary human endothelial cells (HUVEC); actives raise or lower the signal. Put shortly: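 Primary human umbilical vein endothelial cells were exposed to test chemical for 24 h, then cell-surface P-selectin was quantified by ELISA. Activity was fitted bidirectionally against DMSO as negative control and baseline.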

Test [15] is described as follows: BSK_4H_SRB: Viability Assessment in the BioMAP Diversity Plus: 4H Assay (AID 2283027).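 Further: cells exposed to compound for 24 h before staining.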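 On AC50: curves fitted both ways versus DMSO so AC50 may be loss or gain.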 The following applies: primary human endothelial cells (HUVEC). In a few lines: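 Human umbilical vein endothelial cells were dosed with chemical and, after 24 h, fixed with 10% TCA, stained with 0.1% sulforhodamine B, and read at 560 nm to give total protein as a cytotoxicity measure. Bidirectional fitting relative to DMSO control.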

Read-out in test [16]: Thrombomodulin, THBD (gene 7056)
Description: BSK_3C_Thrombomodulin: BioMAP Diversity Plus: 3C Assay for Thrombomodulin Biomarker Activity (AID 2283029). The following applies: primary human endothelial cells (HUVEC); actives raise or lower the signal. In a few lines: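 Primary human umbilical vein endothelial cells (3C system) were exposed to chemical for 24 h, then thrombomodulin levels were measured by ELISA. Activity was fitted bidirectionally against the DMSO negative control as baseline.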

Read-out in test [17]: Urokinase-type plasminogen activator receptor (uPAR), PLAUR (gene 5329)
Nature of the test: BSK_4H_uPAR: BioMAP Diversity Plus: 4H Assay for Urokinase-type plasminogen activator receptor (uPAR) Biomarker Activity (AID 2283030). The following applies: primary human endothelial cells (HUVEC); actives raise or lower the signal. Put shortly:
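Primary human umbilical vein endothelial cells were exposed to chemical for 24 h before cell-surface uPAR was quantified by ELISA. Activity was fitted bidirectionally against the DMSO negative control baseline.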

Test [18] addresses human RAR-related Orphan Receptor gamma (RORg), RORC (gene 6097) (UniProt P51449). Nature of the test: ATG_RORg_TRANS: Attagene TRANS-FACTORIAL HepG2 Assay for human RAR-related Orphan Receptor gamma (RORg) (AID 2283011; active means hit-call score of the fitted dose curve at least 0.9, where 1 is the maximum). In a few lines:
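Readout: reporter transcript induction (RT-PCR, fluorescent primer extension, capillary electrophoresis) after 24 h compound exposure of transiently transfected HepG2 cells carrying a RORg-Gal4 chimera and GAL4-UAS reporters; DMSO served as baseline, with increasing signal fitted.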

Read-out in test [19]: Monokine induced gamma interferon (MIG), CXCL9 (gene 4283)
Nature of the test: BSK_3C_MIG: BioMAP Diversity Plus: 3C Assay for Monokine induced gamma interferon (MIG) Biomarker Activity (AID 2283021). The following applies: primary human endothelial cells (HUVEC); actives raise or lower the signal. In a few lines:
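Primary human umbilical vein endothelial cells in the 3C system were exposed to chemical for 24 h, after which MIG was quantified by ELISA. Activity was fitted bidirectionally against DMSO as negative control and baseline.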

Sequence of E-selectin (Homo sapiens) (P16581 whole entry, looked up): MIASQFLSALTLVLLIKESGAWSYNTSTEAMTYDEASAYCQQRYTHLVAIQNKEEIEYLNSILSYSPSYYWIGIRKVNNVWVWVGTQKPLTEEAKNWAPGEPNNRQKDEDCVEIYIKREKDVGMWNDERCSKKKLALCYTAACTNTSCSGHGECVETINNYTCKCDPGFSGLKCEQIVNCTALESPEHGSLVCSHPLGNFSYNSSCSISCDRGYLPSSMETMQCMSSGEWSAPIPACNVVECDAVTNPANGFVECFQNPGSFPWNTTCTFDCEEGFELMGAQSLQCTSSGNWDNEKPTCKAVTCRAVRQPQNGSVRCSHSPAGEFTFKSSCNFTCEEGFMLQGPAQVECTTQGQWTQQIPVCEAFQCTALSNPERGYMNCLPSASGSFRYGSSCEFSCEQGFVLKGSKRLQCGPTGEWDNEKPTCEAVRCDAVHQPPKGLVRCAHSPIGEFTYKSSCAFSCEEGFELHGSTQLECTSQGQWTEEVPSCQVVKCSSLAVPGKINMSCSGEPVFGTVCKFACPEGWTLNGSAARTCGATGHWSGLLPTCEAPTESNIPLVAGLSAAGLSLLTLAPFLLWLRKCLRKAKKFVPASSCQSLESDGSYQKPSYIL
Sequence of human RAR-related Orphan Receptor gamma (RORg), RORC (gene 6097) (P51449 whole entry, looked up, the tested form may be a part): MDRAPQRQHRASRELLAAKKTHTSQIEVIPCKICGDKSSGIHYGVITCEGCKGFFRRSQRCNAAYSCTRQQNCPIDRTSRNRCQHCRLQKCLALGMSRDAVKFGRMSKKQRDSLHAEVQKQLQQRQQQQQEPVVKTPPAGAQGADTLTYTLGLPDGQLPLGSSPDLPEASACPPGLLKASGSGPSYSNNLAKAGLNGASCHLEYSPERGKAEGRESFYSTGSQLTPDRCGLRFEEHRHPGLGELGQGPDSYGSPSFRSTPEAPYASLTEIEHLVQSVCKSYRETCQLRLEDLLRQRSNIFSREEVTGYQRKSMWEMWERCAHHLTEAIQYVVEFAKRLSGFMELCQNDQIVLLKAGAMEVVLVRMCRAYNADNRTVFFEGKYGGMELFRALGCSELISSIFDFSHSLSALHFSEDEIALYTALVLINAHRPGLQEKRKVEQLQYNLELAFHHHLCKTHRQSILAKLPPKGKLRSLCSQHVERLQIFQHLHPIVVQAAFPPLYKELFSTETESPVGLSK
Sequence of human Vitamin D Receptor (VDR), VDR (gene 7421) (P11473 whole entry, looked up, the tested form may be a part): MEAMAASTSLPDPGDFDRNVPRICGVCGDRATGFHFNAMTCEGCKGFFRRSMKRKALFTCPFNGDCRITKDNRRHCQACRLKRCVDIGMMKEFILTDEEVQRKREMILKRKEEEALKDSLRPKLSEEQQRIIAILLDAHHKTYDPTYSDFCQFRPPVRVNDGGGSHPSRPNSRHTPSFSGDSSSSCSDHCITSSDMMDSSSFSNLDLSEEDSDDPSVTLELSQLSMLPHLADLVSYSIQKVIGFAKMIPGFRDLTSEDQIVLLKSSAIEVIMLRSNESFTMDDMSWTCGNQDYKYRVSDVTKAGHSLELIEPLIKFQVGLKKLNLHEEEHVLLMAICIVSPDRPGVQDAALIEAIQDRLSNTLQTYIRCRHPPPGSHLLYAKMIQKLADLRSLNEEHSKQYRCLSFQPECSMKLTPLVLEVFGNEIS
Sequence of human Retinoid X Receptor beta (RXRb), RXRB (gene 6257) (P28702 whole entry, looked up, the tested form may be a part): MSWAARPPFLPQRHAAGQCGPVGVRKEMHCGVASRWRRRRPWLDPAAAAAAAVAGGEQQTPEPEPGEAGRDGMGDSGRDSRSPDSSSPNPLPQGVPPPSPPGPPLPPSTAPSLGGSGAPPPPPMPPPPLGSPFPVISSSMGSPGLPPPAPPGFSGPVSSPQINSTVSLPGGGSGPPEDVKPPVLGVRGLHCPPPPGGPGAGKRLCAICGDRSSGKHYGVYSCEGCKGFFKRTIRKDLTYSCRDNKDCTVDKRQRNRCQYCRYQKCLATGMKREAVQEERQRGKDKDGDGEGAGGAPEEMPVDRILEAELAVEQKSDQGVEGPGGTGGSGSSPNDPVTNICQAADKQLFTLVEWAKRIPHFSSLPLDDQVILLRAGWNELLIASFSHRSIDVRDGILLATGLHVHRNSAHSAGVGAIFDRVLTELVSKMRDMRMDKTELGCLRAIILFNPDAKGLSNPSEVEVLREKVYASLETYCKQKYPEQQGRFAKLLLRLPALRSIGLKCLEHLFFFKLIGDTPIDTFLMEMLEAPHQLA

Take `Cc1ccc(O)c(-n2nc3ccccc3n2)c1`: the call in test [1], in [2], in test [4], in test [5], in [6] and in test [7] was inactive. The outcome in [8], in test [9], in test [10], in test [11], in test [12] and in test [13] was inactive. Further, the result in [14], in [15], in test [16] and in test [17] was inactive. For the same molecule, in [3], the half-maximal activity concentration (AC50) was 20.4 µM (active).

Regarding `O=S(=O)(Cl)C(F)(F)C(F)(F)C(F)(F)C(F)(F)C(F)(F)C(F)(F)C(F)(F)C(F)(F)F`, the outcome in test [1], in test [18], in [2], in test [3], in test [7] and in [8] was inactive. Further, the outcome in [9], in [19], in test [14], in test [15] and in [17] was inactive. The AC50 in test [5] is 46.5 µM (active) and 39.2 µM (active); in test [6] it was 46.4 µM (active) and 47.1 µM (active); in test [8] it was 22.3 µM (active); in test [10], 30 µM (active) and 35.3 µM (active); in test [12], 49.3 µM (active) and 55.6 µM (active); in test [13] it was 7.12 µM (active) and 7.23 µM (active). The AC50 in test [15] was 45.9 µM (active); in test [16] it was 30 µM (active) and 44.8 µM (active); in test [17], 12.1 µM (active).

On to `CC(=O)c1ccccc1N`, for which the outcome in [1], in test [18], in test [2], in test [3], in test [4] and in [11] was inactive.

Regarding `Cc1cc(=O)[nH]c(C(C)C)n1`, the call in [1], in [18], in test [3] and in test [11] was inactive.
